# From PubChem BioAssay (NCATS)
# Inconclusive results are not listed. Activity calls are given as the source filed them. The call rests on the fitted dose curve; in most records, active means well fitted curve in the direction sought with a large enough effect; inconclusive means small, poorly fitted or top-dose-only effect, or another doubt; inactive means no such curve, though single readings can be large or run the other way.
# Biological target: phosphoglycerate mutase (Leishmania major) (UniProt Q4Q090)
# Assay: qHTS Validation Assay to Find Inhibitors of Phosphoglycerate Mutase (AID 504548)
# Conditions: biochemical enzyme activity; Potency: inhibition qHTS; series mostly up to 57.5 µM; activity change, negative = inhibition: at the top concentration
# Source text: NIH Molecular Libraries Probe Production Network [MLPCN]
# NIH Chemical Genomics Center [NCGC]
# PI Name: Malcolm Walkinshaw, University of Edinburgh
# Several species of the Trypanosomatidae family of parasitic protozoans cause a spectrum of diseases throughout the tropical and subtropical world. Sleeping sickness, caused by two subspecies of Trypanosoma brucei, is endemic to areas of sub-Saharan Africa, while Chagas disease, a manifestation of Trypanosoma cruzi infection, is prevalent throughout Central and South America. In addition, many species of Leishmania are responsible for a range of cutaneous and visceral diseases, causing ulcers, destructive lesions and kalaazar, a lethal infection of the viscera. Collectively, these organisms infect 30 million people worldwide (~500 million live in endemic areas), and account for ~130,000 deaths annually. Given their debilitating and prevalent nature, trypanosomatid parasites impose a heavy medical, economic and social burden on entire populations, primarily in the developing world. The problem is further exacerbated by the fact that existing treatments have progressed little in the past 50 years, and current drugs show high toxicity and poor efficacy.
# Blood-stream stages of T. brucei are entirely dependent on glycolysis as a source of ATP, and the tricarboxylic acid cycle and oxidative phosphorylation are both repressed. Glycolysis in axenically cultured T. cruzi, representing the intracellular pathogenic stage, is also essential for these parasites. […] Previous studies have shown that the glycolytic enzyme, phosphoglycerate mutase (PGAM), is a viable target for drugs to kill these parasites. […] Furthermore, the cobalt centers present within PGAM are only found in trypanosomatid and plant PGAMs, and are known to be required for activity, thereby providing an additional target. Moreover, trypanosomatid PGAMs are completely different from the enzyme that performs the same function in humans: the parasite and host enzymes share no structural or even mechanistic features; specificity is therefore unlikely to be an issue.
# NCGC Assay Protocol Summary:
# Briefly, 3ul of substrate buffer (all columns) are dispensed into Greiner white solid bottom 1536-well assay plates. Compounds are then transferred via Kalypsys pin tool equipped with 1536-pin array (10nl slotted pins, V&P Scientific, San Diego, CA). Following addition of compound, 1ul of Lm PGAM (1.25nM final concentration, columns […]) is added to initiate the reaction; columns 3-4 receive only TEA buffer as negative controls. The plates are then incubated at room temperature for 45 minutes. Kinase-GloPlus reagent is added (2ul) and plates incubated for 10 minutes, before being transferred to a ViewLux high-throughput CCD imager (PerkinElmer) wherein single end-point measurements of luminescence are acquired using a clear filter. All reagents are diluted in an assay buffer consisting of 100 mM TEA (pH 7.6), 5 mM MgCl2 and 0.01% Tween-20.
# On the % scale 0 is the no-effect control and ±100 the full control effect.
# Chain of phosphoglycerate mutase (Leishmania major) (Q4Q090 1-553): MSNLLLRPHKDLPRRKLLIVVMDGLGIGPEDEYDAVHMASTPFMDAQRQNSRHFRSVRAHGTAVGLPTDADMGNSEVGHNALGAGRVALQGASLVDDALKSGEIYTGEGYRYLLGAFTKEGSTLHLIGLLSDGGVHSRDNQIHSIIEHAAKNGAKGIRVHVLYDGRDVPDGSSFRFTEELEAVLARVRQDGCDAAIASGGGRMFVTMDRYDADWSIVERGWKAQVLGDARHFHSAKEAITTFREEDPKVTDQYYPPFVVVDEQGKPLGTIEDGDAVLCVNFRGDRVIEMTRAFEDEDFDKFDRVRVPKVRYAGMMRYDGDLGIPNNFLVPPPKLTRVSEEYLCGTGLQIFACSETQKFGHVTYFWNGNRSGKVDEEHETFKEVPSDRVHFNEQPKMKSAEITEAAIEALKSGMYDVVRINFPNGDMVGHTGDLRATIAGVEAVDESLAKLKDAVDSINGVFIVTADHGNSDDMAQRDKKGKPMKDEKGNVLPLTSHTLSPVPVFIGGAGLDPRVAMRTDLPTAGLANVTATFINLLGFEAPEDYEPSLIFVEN
row,SMILES,"activity change, negative = inhibition"
1,C=CC(N)CCC(=O)O (stereo not given),10.4% (inactive)
2,CN(C)c1ccc(/C=C2\C(=O)Nc3ccccc32)cc1,-13.2% (inactive)
3,COc1ccc(/C=C/C(=O)Nc2ccccc2C(=O)O)cc1OC,5.07% (inactive)
4,Cc1cc2c(cc1Cl)N(C(=O)Nc1ccc(Oc3cccnc3C)nc1)CC2,0.626% (inactive)
5,N#C/C(=C\c1ccc(O)c(O)c1)C(=O)NCc1ccccc1,2.96% (inactive)
6,OC[C@H]1O[C@@H](n2cnc3c(Nc4ccccc4)ncnc32)[C@H](O)[C@@H]1O,13.9% (inactive)
7,CN1C2CC(OC(=O)[C@H](CO)c3ccccc3)CC1C1OC12 (stereo not given in full),-0.783% (inactive)
8,O=c1[nH]c2cc(Cl)c(Cl)cc2[nH]c1=O,2.12% (inactive)
9,C=C[C@@H]1CN2CC[C@@H]1C[C@H]2[C@H](O)c1ccnc2ccc(OC)cc12,8.07% (inactive)
10,CCCCN1CCC(n2c(=O)[nH]c3ccccc32)CC1,-4.88% (inactive)
11,CCc1c(C(=O)NCCc2ccc(N3CCCCC3)cc2)[nH]c2ccc(Cl)cc12,-5.95% (inactive)
12,Cn1cc(C2=C(c3ccc(Cl)cc3Cl)C(=O)NC2=O)c2ccccc21,-6.78% (inactive)
13,S=C(S)OC1CC2CC1C1CCCC21 (stereo not given),-5.81% (inactive)
14,Nc1ncnc2c1ncn2[C@@H]1O[C@H](COP(=O)(O)OP(=O)(O)OP(=O)(O)OP(=O)(O)OC[C@@H]2O[C@H](n3cnc4c(N)ncnc43)[C@@H](O)[C@H]2O)[C@@H](O)[C@H]1O,15.3% (inactive)
15,CC1(C)CCC=[N+]1[O-],1.33% (inactive)
16,CC(=O)SCC[N+](C)(C)C,-4.93% (inactive)
17,O=C(O)c1cc(=O)c2ccccc2[nH]1,14.4% (inactive)
18,CCOC(=O)N1CCN(/[N+]([O-])=N/Oc2ccc([N+](=O)[O-])cc2[N+](=O)[O-])CC1,0.072% (inactive)
19,O=C(O)/C=C/C(O)c1ccc(Cl)cc1 (stereo not given),-2.87% (inactive)
20,CC(C)(C=O)Cc1cc(C(C)(C)C)c(O)c(C(C)(C)C)c1,6.72% (inactive)

row,SMILES,"activity change, negative = inhibition"
1,O=c1[nH]c2cc([N+](=O)[O-])c([N+](=O)[O-])cc2[nH]c1=O,-6.35% (inactive)
2,c1cnc2c(c1)ccc1cccnc12,12.6% (inactive)
3,COc1cc(C(O)CO)ccc1OS(=O)(=O)O (stereo not given),-8.74% (inactive)
4,NCCCCC(=O)O,-1.97% (inactive)
5,O=Nc1ccc2oc(=O)ccc2c1,5.72% (inactive)
6,Nc1nc(SCc2ccc([N+](=O)[O-])cc2)c2ncn([C@@H]3O[C@H](CO)[C@@H](O)[C@H]3O)c2n1,1.44% (inactive)
7,Clc1ccc(N2CCN(Cc3c[nH]c4ncccc34)CC2)cc1,10.8% (inactive)
8,CCCCCCCCCCCCCCCC(=O)NCC(COP(=O)([O-])OCC[N+](C)(C)C)OCC (stereo not given),5.23% (inactive)
9,NC(=O)C(=O)O,2.95% (inactive)
10,C[C@@H](NC(=O)/C(C#N)=C/c1ccc(O)c(O)c1)c1ccccc1,-1.39% (inactive)
11,COc1ccccc1N1CCN(CCCCNS(=O)(=O)c2cccc3c(N(C)C)cccc23)CC1,7.45% (inactive)
12,O=[N+]([O-])c1ccc(CSc2ncnc3c2ncn3[C@@H]2O[C@H](CO)[C@@H](O)[C@H]2O)cc1,7.47% (inactive)
13,NC(=S)c1ccc[n+]([C@@H]2O[C@@H](COP(=O)([O-])OP(=O)(O)OC[C@H]3O[C@@H](n4cnc5c(N)ncnc54)[C@H](OP(=O)(O)O)[C@@H]3O)C(O)C2O)c1 (stereo not given in full),-8.37% (inactive)
14,CC(C)Cc1ccc([C@H](C)C(=O)O)cc1,-2.56% (inactive)
15,CO/S(=N\S(=O)(=O)c1ccc(Cl)cc1)c1ccc([N+](=O)[O-])cc1 (stereo not given),2.07% (inactive)
16,CCCCCCCC/C=C\CCCCCCCC(=O)NCCO,15% (inactive)
17,C=C[C@H]1CN2CC[C@@H]1C[C@@H]2[C@@H](O)c1ccnc2ccc(OC)cc12,13.2% (inactive)
18,COc1cc(OC)c(/C=C2/C(=O)Nc3ccccc32)c(OC)c1,16.8% (inactive)
19,CN(C)CCCO[C@@H]1[C@H]2OC(C)(C)O[C@H]2O[C@@H]1[C@H](O)CO,12.7% (inactive)
20,NO,11.3% (inactive)
